Measured values published in PubChem BioAssay (NCI).
This is part of a sample that, as a whole, favours compounds with a hit. Of some 83,000 tested, about 20% had one in any assay.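 Step 1: grow cells in 96-well plates. Step 2: add test compound at a single concentration. Step 3: incubate 48 h. Step 4: record percent growth.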 A number with no mark means an inactive call. Active and inactive are the calls of the source. The calls were made as follows: active = growth percent below 10; inactive = the rest.

Key:
Experiment in all cases: NCI-60 one-dose screen, 48 h (100 = growth as untreated, 0 = no growth, -100 = all killed)
Conditions in all cases: 10 µM unless noted
[1] = system: NCI-H23 lung
[2] = system: NCI-H226 lung
[3] = system: NCI-H322M lung
[4] = system: HOP-62 NSCLC
[5] = system: NCI-H460 lung
[6] = system: HOP-92 NSCLC
[7] = system: NCI-H522 lung
[8] = system: A549/ATCC NSCLC
[9] = system: 786-0 renal
[10] = system: COLO 205 colon
[11] = system: DU-145 prostate
[12] = system: K-562 leukemia
[13] = system: MALME-3M melanoma
[14] = system: MDA-MB-231 breast
[15] = system: RXF 393 renal
[16] = system: SF-268 CNS
[17] = system: SF-295 CNS
[18] = system: SF-539 CNS
[19] = system: UACC-257 melanoma
[20] = system: M14 melanoma

SMILES | growth [1] | growth [2] | growth [3] | growth [4] | growth [5] | growth [6] | growth [7] | growth [8] | growth [9] | growth [10] | growth [11] | growth [12] | growth [13] | growth [14] | growth [15] | growth [16] | growth [17] | growth [18] | growth [19] | growth [20]
CCOC(=O)c1c(C(F)(F)F)n([O-])c2ccc(Cl)cc2[n+]1=O | 14.8% | 3.03% (active) | 6.75% (active) | -65.6% (active) | -78.5% (active) | -78.2% (active) | -59.4% (active) | -39.6% (active) | -73.8% (active) | -59.2% (active) | -95.7% (active) | -57.7% (active) | -84.5% (active) | -39.1% (active) | -60.6% (active) | -49.5% (active) | -86% (active) | -96.1% (active) | -70.6% (active) | -21.6% (active)
O=[N+]([O-])c1cccc(CN(Cc2cccc([N+](=O)[O-])c2O)c2ccccc2)c1O | 58.4% | 83.2% | 60.1% | 78.4% | 80.1% | 54.5% | 63.9% | 71% | 51.1% | 78% | 94.3% | 60.5% | 87.2% | 68.8% | 88.6% | 89.4% | 66.6% | 94.7% | 93.3% | 67.6%
COc1cc2nc3c(=O)n(CCN(C)C)cnn3c(=O)c2cc1OC | 95.9% | 103% | 95.2% | 101% | 105% | 100% | 89% | 105% | 105% | 102% | 108% | 125% | 99.4% | 116% | 108% | 101% | 99.5% | 97.7% | 107% | 95.5%
C#Cc1cccc(Nc2ncnc3ccc(NC(=O)c4ccccc4)cc23)c1 | 86.9% | 85.9% | 21.7% | 102% | 76.8% | 65% | 53.5% | 70.9% | 76.7% | 99.7% | 50.9% | 63.6% | 104% | 95.6% | 58.5% | 74.7% | 89.7% | 90.5% | 99.6% | 90.6%
c1ccc(-c2n(Cc3ccc4ccccc4n3)cc[n+]2Cc2ccc3ccccc3c2)cc1 | 2.93% (active) | 9.5% (active) | 23.6% | 16.5% | 6.08% (active) | -32.4% (active) | 2.04% (active) | 45.3% | 26.2% | -77.5% (active) | 28.2% | 5.02% (active) | -20% (active) | -6.39% (active) | -8.14% (active) | 20.5% | -7.2% (active) | 11.5% | -27.1% (active) | -24.8% (active)
CCOC(=O)c1c(C)nc2c(c1N)/C(=C/c1ccccn1)C(=O)N2Cc1ccccc1 | 23.6% | 44.4% | 62.7% | -8.66% (active) | 4.8% (active) | 30.5% | 0.177% (active) | 44.6% | -64.8% (active) | -42.7% (active) | 12.6% | -16% (active) | 31.4% | 14.1% | -76.4% (active) | 16.7% | 65.6% | 11.1% | 35.1% | 0.865% (active)
CC[C@H](Nc1ncnc2nc[nH]c12)c1nc2cccc(CC(=O)c3ccc(C(=O)NO)cc3)c2c(=O)n1-c1ccccc1 | 94.1% | 84.9% | 90.4% | 83.2% | 89.9% | 72.6% | 51.4% | 88.4% | 98.9% | 95.4% | 101% | 85.9% | 56.2% | 99.9% | 83.5% | 83% | 97.9% | 78.5% | 53.5% | 92.5%
S=C(Nc1ccc(Cl)cc1)c1ccccn1 | 83% | 88.1% | 97.2% | 78.3% | 101% | 77.1% | 73.7% | 88.9% | 93.2% | 110% | 105% | 90% | 85.2% | 93.1% | 97.8% | 96.5% | 91.4% | 102% | 91.1% | 103%
COc1ccc(C(=S)c2cc(OC)c(OC)c(OC)c2)cc1OC(=O)CCl | 31.4% | 103% | 42.4% | 30.9% | 7.23% (active) | 54.8% | 12.9% | 21.2% | 27.4% | 16.7% | 9.36% (active) | 10.2% | 74.2% | 32.9% | 44.7% | 39.3% | 14.7% | 9.83% (active) | 56.7% | 12.6%
CN1CCN(/C=C2\CC(C(=O)NCc3ccc(Cl)cc3Cl)NC2=O)CC1 (stereo not given) | 99.5% | 85.7% | 104% | 108% | 104% | 98.8% | 98.3% | 94.2% | 116% | 116% | 108% | 95.7% | 98.6% | 104% | 103% | 97.9% | 110% | 102% | 93.2% | 110%
Cc1cc(C)n(-c2nc(-c3cccs3)c(C#N)c(=O)[nH]2)n1 | 97.6% | 105% | 92.1% | 81.2% | 96.8% | 102% | 83.8% | 99.9% | 93.1% | 111% | 101% | 87.4% | 92.6% | 108% | 115% | 82.3% | 92.3% | 97.5% | 98.7% | 101%
Cc1ccc(C2=N[C@H]3CCC[C@@H]3N(c3ccccc3)C(C(Cl)Cl)=N2)cc1 | 95.5% | 107% | 93.3% | 111% | 110% | 107% | 93% | 98.4% | 98.3% | 98.8% | 101% | 94.9% | 95% | 117% | 83.2% | 94.6% | 91.7% | 105% | 110% | 91.9%
N#Cc1c(-c2ccc(F)cc2)nc(N/N=C/c2c[nH]c3ccccc23)nc1N1CCOCC1 | 91.8% | 125% | 66.5% | 69.6% | 16.5% | 68.1% | 46.3% | 47.1% | -24.4% (active) | 40.1% | 46.6% | 5.72% (active) | -63.5% (active) | 53.1% | -34.2% (active) | 68.8% | -17.4% (active) | 52.8% | -48.8% (active) | -0.73% (active)
O=C(CCCCCCCCC(=O)Nc1cccc(C2=NCCN2)c1)Nc1cccc(C2=NCCN2)c1 | 75.8% | 101% | 105% | 102% | 93.6% | 90.5% | 70.3% | 96.6% | 100% | 92.2% | 99.8% | 73.1% | 69.8% | 101% | 108% | 103% | 99.9% | 108% | 95.6% | 97.1%
O=C(/C(=C/c1ccc([N+](=O)[O-])cc1)SCc1ccc(Cl)cc1)c1ccc(F)cc1 | 57% | 66.7% | 100% | 68.7% | 83.1% | 80.3% | -1.33% (active) | 80.5% | 76.9% | 48.3% | 86.3% | 1.3% (active) | 85.7% | 56.3% | 92% | 76.1% | 84.9% | 88.6% | 92.5% | 47.3%
Nc1ccc(C(=O)Nc2cccc(C(=O)Nc3ccc4c(O)c(N=Nc5ccc(N=Nc6ccc(S(=O)(=O)O)cc6)cc5)c(S(=O)(=O)O)cc4c3)c2)cc1 | 96.8% | 111% | 101% | 98.5% | 105% | 108% | 92.3% | 102% | 103% | 114% | 107% | 88.1% | 93.8% | 101% | 109% | 102% | 104% | 102% | 111% | 97.3%
